Measured values published in the supplement of paper PMC10849652.
Targets with a hit are over-represented here; the source holds about 8,800 in all. About 0.5% of all pairs of compound and target were hits. Values without a mark were called inactive.

Key:
Test in all cases: log2 fold change, soluble protein after heating vs DMSO (PISA); higher = thermal stabilisation; K562 lysate, 10 uM; active = over 0.2 and 3.5 SD of the protein, either way, in both replicates (recomputed)
[1] = compound: NCC(=O)Nc1ccc(-n2nc(C(F)(F)F)cc2-c2ccc3c(ccc4ccccc43)c2)cc1
Summary of the method: (§1)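 The values are log-two fold changes in thermal stability compared with solvent controls and come from duplicates. They were obtained by TMTpro 16plex LC-MS/MS, with channel sums equalised, on the supernatant after 21,000xg for 90 min. That supernatant came from crude K562 extract at 1 mg/mL protein treated with 10 μM compound for 30 min, heated for 3 min across 48°C-58°C, pooled and brought to 0.5% NP-40 at 4°C.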

vorinostat = compound: O=C(CCCCCCC(=O)Nc1ccccc1)NO [vorinostat]
Summary of the method: as §1

silmitasertib = compound: O=C(O)c1ccc2c(c1)nc(Nc1cccc(Cl)c1)c1ccncc12 [silmitasertib]
Summary of the method: as §1

[2] = compound: O=C1NC(=O)C(c2cnc3ccccn23)=C1c1cn2c3c(cc(F)cc13)CN(C(=O)N1CCCCC1)CC2
Summary of the method: as §1

entospletinib = compound: c1cn2cc(-c3ccc4cn[nH]c4c3)nc(Nc3ccc(N4CCOCC4)cc3)c2n1 [entospletinib]
Summary of the method: as §1

Sequence of UniProt Q9P0U4 (Q9P0U4 whole entry, looked up): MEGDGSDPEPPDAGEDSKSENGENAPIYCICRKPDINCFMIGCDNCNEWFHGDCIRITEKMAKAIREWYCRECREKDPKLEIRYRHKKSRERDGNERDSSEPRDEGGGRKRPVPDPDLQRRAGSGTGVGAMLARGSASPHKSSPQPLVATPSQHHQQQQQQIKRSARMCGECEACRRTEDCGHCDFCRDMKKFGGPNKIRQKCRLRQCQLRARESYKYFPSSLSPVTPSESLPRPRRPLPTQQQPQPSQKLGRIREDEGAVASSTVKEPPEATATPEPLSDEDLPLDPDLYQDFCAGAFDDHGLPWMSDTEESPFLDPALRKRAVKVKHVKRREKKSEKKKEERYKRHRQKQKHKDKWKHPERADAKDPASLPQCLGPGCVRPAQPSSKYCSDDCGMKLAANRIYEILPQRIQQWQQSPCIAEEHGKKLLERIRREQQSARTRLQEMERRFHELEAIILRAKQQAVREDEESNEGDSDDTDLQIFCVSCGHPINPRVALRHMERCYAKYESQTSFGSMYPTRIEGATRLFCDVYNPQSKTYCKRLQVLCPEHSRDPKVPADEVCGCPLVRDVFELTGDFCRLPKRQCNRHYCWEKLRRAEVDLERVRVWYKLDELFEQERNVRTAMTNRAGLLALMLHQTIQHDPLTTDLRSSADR
Sequence of UniProt Q8IY22 (Q8IY22 whole entry, looked up): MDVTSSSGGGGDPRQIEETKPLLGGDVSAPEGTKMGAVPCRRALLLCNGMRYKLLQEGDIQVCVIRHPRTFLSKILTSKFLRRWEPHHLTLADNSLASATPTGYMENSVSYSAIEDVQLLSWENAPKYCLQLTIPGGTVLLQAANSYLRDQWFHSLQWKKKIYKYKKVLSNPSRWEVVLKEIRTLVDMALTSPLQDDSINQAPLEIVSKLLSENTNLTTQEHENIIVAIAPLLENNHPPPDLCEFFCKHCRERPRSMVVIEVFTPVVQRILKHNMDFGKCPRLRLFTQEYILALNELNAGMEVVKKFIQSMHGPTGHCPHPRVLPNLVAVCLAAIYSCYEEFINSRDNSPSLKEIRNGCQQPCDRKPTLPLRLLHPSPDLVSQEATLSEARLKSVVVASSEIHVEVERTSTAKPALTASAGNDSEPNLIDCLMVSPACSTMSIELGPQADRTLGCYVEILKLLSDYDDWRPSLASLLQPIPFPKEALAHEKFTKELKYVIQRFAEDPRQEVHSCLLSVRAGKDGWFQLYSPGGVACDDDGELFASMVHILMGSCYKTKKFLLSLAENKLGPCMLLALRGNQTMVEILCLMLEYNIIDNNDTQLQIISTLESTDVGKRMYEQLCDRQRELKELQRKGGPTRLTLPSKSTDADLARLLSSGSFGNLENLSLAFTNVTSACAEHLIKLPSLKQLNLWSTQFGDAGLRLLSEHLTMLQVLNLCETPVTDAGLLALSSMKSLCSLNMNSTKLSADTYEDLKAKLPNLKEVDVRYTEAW
Sequence of UniProt Q9BY43 (Q9BY43 whole entry, looked up): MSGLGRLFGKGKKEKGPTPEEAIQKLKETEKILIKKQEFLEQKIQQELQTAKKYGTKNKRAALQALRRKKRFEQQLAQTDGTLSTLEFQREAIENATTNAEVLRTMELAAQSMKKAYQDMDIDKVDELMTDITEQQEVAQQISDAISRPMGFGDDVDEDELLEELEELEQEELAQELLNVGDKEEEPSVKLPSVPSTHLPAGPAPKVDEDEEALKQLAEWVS
Sequence of UniProt Q9H9E3 (Q9H9E3 whole entry, looked up): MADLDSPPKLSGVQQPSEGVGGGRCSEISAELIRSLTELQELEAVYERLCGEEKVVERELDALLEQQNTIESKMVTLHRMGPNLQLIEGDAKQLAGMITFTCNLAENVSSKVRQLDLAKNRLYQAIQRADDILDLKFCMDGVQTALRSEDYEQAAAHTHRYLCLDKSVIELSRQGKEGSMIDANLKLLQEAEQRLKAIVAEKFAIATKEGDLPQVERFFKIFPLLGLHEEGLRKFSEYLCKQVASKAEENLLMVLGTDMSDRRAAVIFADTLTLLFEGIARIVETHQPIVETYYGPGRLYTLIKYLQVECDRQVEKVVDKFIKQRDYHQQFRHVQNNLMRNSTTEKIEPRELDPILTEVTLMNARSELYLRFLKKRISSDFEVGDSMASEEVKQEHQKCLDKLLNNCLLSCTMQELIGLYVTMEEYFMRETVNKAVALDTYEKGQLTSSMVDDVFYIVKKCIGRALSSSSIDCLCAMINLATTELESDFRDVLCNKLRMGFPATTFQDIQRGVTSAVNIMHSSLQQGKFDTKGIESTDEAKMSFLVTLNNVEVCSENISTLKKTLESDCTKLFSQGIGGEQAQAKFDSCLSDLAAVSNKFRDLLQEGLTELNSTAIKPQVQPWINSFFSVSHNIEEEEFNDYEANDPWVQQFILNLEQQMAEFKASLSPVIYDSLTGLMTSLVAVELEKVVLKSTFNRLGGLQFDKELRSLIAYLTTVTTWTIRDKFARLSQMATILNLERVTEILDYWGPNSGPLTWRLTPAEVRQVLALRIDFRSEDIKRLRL
Sequence of UniProt Q13948 (Q13948 whole entry, looked up): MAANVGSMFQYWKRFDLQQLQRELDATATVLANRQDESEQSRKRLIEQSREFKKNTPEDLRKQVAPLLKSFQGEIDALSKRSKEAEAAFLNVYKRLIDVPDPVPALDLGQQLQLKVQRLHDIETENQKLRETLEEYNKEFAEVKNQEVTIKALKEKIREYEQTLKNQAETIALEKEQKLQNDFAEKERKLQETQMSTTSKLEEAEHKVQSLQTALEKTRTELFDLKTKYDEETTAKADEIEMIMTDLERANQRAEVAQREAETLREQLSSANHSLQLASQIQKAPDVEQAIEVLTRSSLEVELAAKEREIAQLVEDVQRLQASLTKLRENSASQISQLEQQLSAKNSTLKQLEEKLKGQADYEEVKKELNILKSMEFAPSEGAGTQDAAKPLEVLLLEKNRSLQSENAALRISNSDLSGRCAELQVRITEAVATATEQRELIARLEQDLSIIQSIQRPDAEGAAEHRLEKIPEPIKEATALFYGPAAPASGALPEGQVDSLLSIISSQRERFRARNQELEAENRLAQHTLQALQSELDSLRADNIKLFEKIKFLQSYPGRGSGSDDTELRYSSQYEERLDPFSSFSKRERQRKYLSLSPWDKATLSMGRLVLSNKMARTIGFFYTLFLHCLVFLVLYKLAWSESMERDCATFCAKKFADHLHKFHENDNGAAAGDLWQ
Sequence of UniProt Q96KA5 (Q96KA5 whole entry, looked up): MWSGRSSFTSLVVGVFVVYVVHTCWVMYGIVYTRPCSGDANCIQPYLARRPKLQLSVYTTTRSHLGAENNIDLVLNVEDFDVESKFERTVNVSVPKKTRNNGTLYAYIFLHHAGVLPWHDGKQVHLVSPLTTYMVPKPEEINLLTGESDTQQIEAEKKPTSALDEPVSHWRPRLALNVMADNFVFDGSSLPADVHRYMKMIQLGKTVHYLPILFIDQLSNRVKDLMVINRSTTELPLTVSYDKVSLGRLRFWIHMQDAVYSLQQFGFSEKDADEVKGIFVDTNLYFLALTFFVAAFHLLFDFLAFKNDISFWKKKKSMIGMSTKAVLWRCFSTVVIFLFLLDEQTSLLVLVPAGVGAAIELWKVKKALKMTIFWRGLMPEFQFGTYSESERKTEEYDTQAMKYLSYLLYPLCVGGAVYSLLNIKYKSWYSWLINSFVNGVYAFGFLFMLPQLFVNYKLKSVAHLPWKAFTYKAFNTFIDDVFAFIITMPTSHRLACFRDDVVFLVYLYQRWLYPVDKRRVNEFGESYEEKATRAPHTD
Sequence of UniProt Q9UP83 (Q9UP83 whole entry, looked up): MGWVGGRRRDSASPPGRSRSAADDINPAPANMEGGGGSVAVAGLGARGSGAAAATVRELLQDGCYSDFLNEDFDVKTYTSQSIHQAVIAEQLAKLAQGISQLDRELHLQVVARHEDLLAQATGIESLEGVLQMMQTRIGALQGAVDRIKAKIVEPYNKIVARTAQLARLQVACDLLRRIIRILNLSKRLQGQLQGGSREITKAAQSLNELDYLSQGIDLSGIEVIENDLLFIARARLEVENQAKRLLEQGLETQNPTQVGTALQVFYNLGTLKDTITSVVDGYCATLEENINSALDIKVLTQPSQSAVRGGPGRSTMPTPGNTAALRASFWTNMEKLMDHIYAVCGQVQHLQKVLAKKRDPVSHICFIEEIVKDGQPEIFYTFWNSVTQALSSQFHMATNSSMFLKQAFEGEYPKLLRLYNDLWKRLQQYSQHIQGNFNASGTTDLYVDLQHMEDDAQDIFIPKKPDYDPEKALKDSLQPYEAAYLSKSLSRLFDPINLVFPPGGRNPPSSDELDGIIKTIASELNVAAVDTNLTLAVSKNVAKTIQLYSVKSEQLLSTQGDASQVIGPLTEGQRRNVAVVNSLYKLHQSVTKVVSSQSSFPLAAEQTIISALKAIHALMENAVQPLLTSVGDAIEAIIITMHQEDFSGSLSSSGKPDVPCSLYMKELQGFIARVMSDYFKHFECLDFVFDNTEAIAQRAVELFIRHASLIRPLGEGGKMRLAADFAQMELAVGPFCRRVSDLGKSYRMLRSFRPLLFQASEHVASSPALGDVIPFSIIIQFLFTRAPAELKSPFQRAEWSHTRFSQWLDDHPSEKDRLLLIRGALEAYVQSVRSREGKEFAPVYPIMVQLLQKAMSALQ
Sequence of UniProt Q99828 (Q99828 whole entry, looked up): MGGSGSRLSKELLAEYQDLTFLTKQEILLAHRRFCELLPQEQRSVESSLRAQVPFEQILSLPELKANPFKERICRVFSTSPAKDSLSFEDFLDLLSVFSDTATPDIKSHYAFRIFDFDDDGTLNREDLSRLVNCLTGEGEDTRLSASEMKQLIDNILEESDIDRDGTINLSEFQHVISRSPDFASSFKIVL
Sequence of UniProt P04080 (P04080 whole entry, looked up): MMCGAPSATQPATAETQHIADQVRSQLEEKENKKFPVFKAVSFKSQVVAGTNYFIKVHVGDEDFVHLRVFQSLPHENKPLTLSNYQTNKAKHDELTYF
Sequence of UniProt Q9H5X1 (Q9H5X1 whole entry, looked up): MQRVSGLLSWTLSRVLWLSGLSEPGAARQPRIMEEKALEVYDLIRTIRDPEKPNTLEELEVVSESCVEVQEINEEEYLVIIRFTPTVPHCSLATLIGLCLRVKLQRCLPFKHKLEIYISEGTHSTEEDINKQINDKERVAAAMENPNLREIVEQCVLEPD

Row | Target | log2 fold change [1] | log2 fold change (vorinostat) | log2 fold change (silmitasertib) | log2 fold change [2] | log2 fold change (entospletinib)
1 | CIB1 (UniProt Q99828) | -0.027 | 0.049 | -0.006 | -0.037 | -0.091
2 | CHMP4A isoform 2 (UniProt Q9BY43) | 0.011 | 0.1 | -0.027 | -0.051 | 0.019
3 | CMIP (UniProt Q8IY22) | -0.101 | -0.541 (active) | 0.018 | 0.021 | -0.052
4 | DGCR8 (UniProt Q8WYQ5) | -0.027 | -0.38 (active) | -0.041 | -0.054 | -0.066
5 | COG4 (UniProt Q9H9E3) | 0.101 | -0.333 (active) | 0.022 | -0.022 | -0.023
6 | COG5 isoform 2 (UniProt Q9UP83) | -0.005 | -0.342 (active) | 0.073 | -0.029 | 0.038
7 | COL6A5 (UniProt A8TX70) | 0.281 | 0.011 | -0.003 | 0.022 | 0.009
8 | CSNK1E (UniProt P49674) | 0.016 | -0.419 (active) | 0.206 | 0.01 | 0.012
9 | CLPB isoform 2 (UniProt Q9H078) | 0.075 | -0.446 (active) | 0.062 | -0.028 | 0.016
10 | CLPTM1L (UniProt Q96KA5) | -0.045 | 0.136 | 0.012 | 0.012 | -0.039
11 | CIAO2A (UniProt Q9H5X1) | 0.021 | 0.368 (active) | -0.016 | -0.037 | 0.009
12 | CXXC1 isoform 2 (UniProt Q9P0U4) | -0.008 | -0.18 | 0.08 | 0.027 | -0.033
13 | CUX1 isoform 2 (UniProt Q13948) | -0.102 | 0.101 | 0.086 | 0.676 | -0.077
14 | CSTB (UniProt P04080) | -0.097 | 0.125 | -0.045 | 0.022 | -0.007
